Measured values: ChEMBL document CHEMBL3988442, “University of Dundee, Small-Polar-MMV Screening Library” (2021)
Screen size: about 48,000 compounds; about 13,000 (27%) showed an effect of 50% or more. This is one part of the list.

system: Wolbachia pipientis; experiment: Anti-Wolbachia Cell-Based Screen; assay type: functional; design: scale not given: in the data most compounds retested in dose-response had high values; conditions: 5 µM

Structure (SMILES)	Percent Effect
O=C(NCC1CCOCC1)[C@H]1C[C@@H]2CCN(Cc3ccncc3)C[C@@H]2O1.O=C(O)C(F)(F)F.O=C(O)C(F)(F)F	7.253%
CS(=O)(=O)N1C[C@@H]2CC[C@H](C1)N(Cc1ccsc1)C2	-3.691%
CC(C)Oc1ccccc1NC(=O)N1CCC(n2cncn2)CC1	90.39%
Cc1nc(C)n(CC2CCCN2Cc2nc3ccccc3n2C)n1 (centres undefined)	1.241%
CC(C)N1c2sc(-c3ccsc3)nc2CC1C(=O)NC1CC1 (centres undefined)	38.95%
CS(=O)(=O)CCOCCNc1ccc(C(F)(F)F)cc1C#N	-20.16%
Cc1ccc(N2CC[C@H]3OCC[C@@]3(C(=O)NCC3CC3)C2)nn1	112.3%
Cc1cc(C2CCCN2CCCS(=O)(=O)c2ccccc2)no1 (centres undefined)	-10.32%
COc1ccc(CN2C[C@H](OCC3CCOCC3)[C@H]3COC[C@H]32)cc1.O=C(O)C(F)(F)F	2.727%
CCN(Cc1cnc(NCc2ccccc2)nc1)C1CCS(=O)(=O)C1 (centres undefined)	-2.242%
O=C(Cc1cccs1)NCC1(O)CCSC1 (centres undefined)	0.8903%
CCN(CC)c1ccc(CNS(=O)(=O)C2CCOCC2)cc1F	0.7913%
COCC1(Nc2nc(C)nc3c2cnn3C)CCCC1	115.3%
CC1COCCN1Cc1noc(C(C)(C)C)n1 (centres undefined)	91.93%
CC(c1nccs1)N(C)C(=O)c1cc(CN(C)Cc2ccccc2)on1 (centres undefined)	-3.289%
COCC(NC(=O)c1cc[nH]n1)c1cccc(C(F)(F)F)c1 (centres undefined)	-1.057%
CNC(=O)c1cc2ccccc2n1C	113.9%
COc1cc(CNc2nc3c(c(=O)[nH]2)CCNC3)cc(OC)c1OC	-8.828%
Cc1oc(-c2ccsc2)nc1CNC(C)Cn1cccn1 (centres undefined)	-4.999%
COCCN(Cc1cnn(C)c1)Cc1ccc(C)o1	2.974%
N#Cc1ccc(N2CCC3(CCC(=O)N3Cc3cccnc3)CC2)nc1.O=C(O)C(F)(F)F.O=C(O)C(F)(F)F	109.7%
CN1CCC(N2CCC(c3ccccc3C(=O)O)C2)CC1 (centres undefined)	13.56%
COCCN(C)C(=O)c1cc2c(s1)CCN2C(=O)C1CC1	113.8%
Cc1csc(NC(=O)C2CSCCC(=O)N2)n1 (centres undefined)	-7.391%
CC(=O)Nc1nc(CN2CCOC(Cn3cc(C)cn3)C2)cs1 (centres undefined)	2.495%

Structure (SMILES)	Percent Effect
CC(C)N(Cc1ccc(C#N)cc1)C(=O)Nc1ccncc1	-13.59%
CC(=O)c1ccc(NC(=O)c2ccc3c(c2)C2(CCCCC2)CN3)cc1.O=C(O)C(F)(F)F	13.81%
CNC(=O)c1cccc(CCNc2ccc(C#N)cn2)c1	-20.96%
CC(=O)N(C)Cc1ccccc1NCc1c(C)cccc1C	-18.14%
Cc1nccn1CCC1CCN(c2ncccn2)CC1	-9.43%
O=C(COc1ccc(Cl)cc1)N1CCN(c2cnccn2)CC1	138.2%
O=C(CCNS(=O)(=O)c1ccc2c(c1)CCCC2)NCc1ccoc1	1.514%
CC(C)n1ccnc1C1CCCN(c2nc3ccccc3s2)C1 (centres undefined)	8.79%
CN(CCNC(=O)N1CCCC1)C(=O)OC(C)(C)C	-14.2%
COC1CCN(CCNC(=O)NC(C)c2ccc(F)c(F)c2)CC1 (centres undefined)	2.95%
CNC(=O)COc1ccccc1CNCc1c(C)noc1C	-55.32%
Cc1c(Cl)cc(C(=O)NCCc2ncnn2C)cc1Cl	-11.54%
CN(C)c1nccc(CNS(=O)(=O)c2cc(Cl)cc(Cl)c2)n1	-1.753%
CCN1CCOC(CNCc2ccc(C)s2)C1 (centres undefined)	96.42%
Cc1nn(-c2ccccc2)c(C)c1CNC(=O)NC1CC1	9.435%
Cc1cc(C)c2[nH]c(=O)c(CN3CCC(O)(CN(C)C)C3)cc2c1 (centres undefined)	-2.791%
CS(=O)(=O)Cc1cccc(CNS(=O)(=O)c2ccc(F)c(F)c2)c1	-9.477%
N#Cc1ccc(F)c(CN2CCc3sccc3C2)c1	10.21%
CC(c1ccc(F)c(F)c1)N1CCN(Cc2nccn2C)CC1 (centres undefined)	-0.152%
Cc1cc(N2CCCC2c2nnc3n2CCCCC3)nc(C)n1 (centres undefined)	112.6%
CC(C)(C)C(=O)N1CCN(Cn2nccc2-c2cccnc2)CC1	-27.57%
CCN(C(=O)c1nc2c(s1)CCCN2C)C(C)C	108.3%
COC(=O)[C@H]1CN(S(C)(=O)=O)CCN1S(C)(=O)=O	-6.679%
COCCN1C[C@@H]2CN(C(=O)CC3CC3)C[C@@H]2C1=O	3.353%
Cc1ccc(CN2CCC3(CC2)C(c2ccccc2)CC(=O)N3C)o1.O=C(O)C(F)(F)F (centres undefined)	104.4%

Structure (SMILES)	Percent Effect
Cc1nc(C)c(-c2nnc(SCC(=O)O)n2C(C)c2ccccc2)o1 (centres undefined)	4.033%
Cc1nc2c(c(NCc3cc4ccccc4s3)n1)CCNCC2	-2.145%
CC(C)(C)NS(=O)(=O)c1ccccc1CNCc1ccccc1	8.138%
Cc1noc(-c2ccc(N(C)Cc3cccnc3)nc2)n1	-25.91%
O=S(=O)(C1CC1)N1CC[C@H](OCC2CC2)[C@@H]1Cc1ccncc1	-12.77%
Cc1cc(Nc2cnccn2)nc(C2CCCN(CCO)C2)n1 (centres undefined)	125%
Cc1cc2cc(CNC3CCN(CC4CCOC4)CC3)oc2cc1C (centres undefined)	-8.178%
CN(CCn1cccn1)S(=O)(=O)c1ccc(C#N)cc1	-4.99%
CN(C)C(=O)CN1C[C@@H]2CC[C@H](C1)N(Cc1ccc3nsnc3c1)C2	10.45%
CCOc1ccc(Cl)c(C(=O)N2CCN(CCO)CC2)n1	-4.151%
CC(OCC(F)(F)F)C(=O)NCc1ccc(-n2cncn2)nc1 (centres undefined)	6.097%
O=C(c1cnc(-c2cnccn2)s1)N1CCCC1Cn1cccn1 (centres undefined)	93.62%
CS(=O)(=O)NC1CCN(CCc2ccccc2)CC1	-1.788%
Cc1nc(C)n(CC2CCCN2CCOc2ccc(C#N)cc2)n1 (centres undefined)	-3.46%
Cc1nn(C)c(C)c1CN1CCCC1c1nccc(CN(C)C)n1 (centres undefined)	96.16%
Cc1nc(CN2CCCC(N(C)c3ccc(C#N)cn3)C2)no1 (centres undefined)	1.567%
CN(C)C(=O)Cc1ccccc1NCc1nc(Cc2ccccc2)no1	16.45%
CCOCc1nn(C)c2c1CN(CCO)CC2	105.8%
CN1CCC(N2CCOC[C@H]2c2nc(C(C)(C)C)c[nH]2)CC1	-19.67%
Cc1nc(N2CCN3CCCCC3C2)nc2cc(S(C)(=O)=O)ccc12 (centres undefined)	-5.317%
O=C(NCC1CCOCC1)[C@H]1C[C@@H]2CCN(Cc3ccccc3)C[C@H]2O1.O=C(O)C(F)(F)F	108.7%
CCC(C)c1noc(C2CCN(C(=O)c3cccs3)CC2)n1 (centres undefined)	-5.715%
COc1ccc(C(=O)N2CCC(C3CCN(c4ncccn4)CC3)C2)o1 (centres undefined)	-7.407%
CCC[C@@H]1CN(Cc2ccc(C(F)(F)F)nc2)C[C@H]1NS(C)(=O)=O	-0.637%
O=C1Nc2ccccc2CC12CCCN2Cc1ccc(F)cc1 (centres undefined)	106.5%

Structure (SMILES)	Percent Effect
Cc1ccc(C(=O)N2C[C@H]3CCC[C@@]3(COCc3ccncc3)C2)cn1.O=C(O)C(F)(F)F.O=C(O)C(F)(F)F	-7.119%
CN(C)C(=O)c1cc(-c2ccncc2)[nH]n1	116.7%
CCN1CCn2c(C)cnc2C12CCN(C(=O)NCC(C)C)CC2.O=C(O)C(F)(F)F	99.78%
Cc1cnn(CCNCC(O)COc2ccc(C#N)cc2)c1 (centres undefined)	-2.958%
CCN(CC1CCOC1)C(=O)NCc1ccc(-n2cncn2)nc1 (centres undefined)	19.04%
COc1ccccc1C(C)NC(=O)N1CCN(Cc2ccc(Br)s2)CC1 (centres undefined)	3.107%
Cc1ccsc1CN(C)CCc1scnc1C	3.291%
CO[C@H]1COCCN(C(=O)c2ccno2)C1	-14.2%
CC(C)NC(=O)C1CN(C(=O)N2CCCC2)CC12CCOCC2 (centres undefined)	-8.761%
CN(Cc1ccncc1)C(=O)NCc1cn(-c2ccccc2)nn1	-7.371%
CS(=O)(=O)CCC(=O)Nc1cc(Cl)c(Cl)cn1	-8.334%
CN(C)c1cc(C(=O)N2CCCC(n3cccn3)C2)ccn1 (centres undefined)	-2.177%
CCS(=O)(=O)c1ccc(CNc2c(Cl)cccc2C#N)cc1	-6.207%
CC(C)c1nn(C)c(N(C)C)c1CNCc1ccccc1CN(C)C	-8.36%
O=C(Nc1cccnc1)C1CCN(c2cc(-n3ccnc3)ncn2)CC1	4.084%
Cc1noc([C@@]23CCO[C@@H]2CCN(Cc2scnc2C)C3)n1.O=C(O)C(F)(F)F	105.3%
CCn1ncc(CN2CCC(O)(Cn3ccc4ncccc43)CC2)c1C	101.2%
CC(C)(C)CCCC(=O)NS(=O)(=O)CC1CC1	-9.167%
CC(NC1(CNC(=O)Cn2cccn2)CCOCC1)c1ccccc1 (centres undefined)	-4.179%
CC(C)C1C(=O)NCCN1C(=O)CCCc1nc(C(C)(C)C)no1 (centres undefined)	-23.49%
Cc1ccc2c(c1)c(CNC(=O)C1CCN(CC(N)=O)CC1)nn2C	11.07%
O=C(Cc1csc(N2CCNC2=O)n1)NCC1(c2ccccc2)CC1	8.123%
O=C(O)[C@@H]1CN(C2CCCCC2)C[C@H]1C1CC1	8.818%
Cc1ccc(-c2n[nH]cc2CNCC2CCN(CC(F)(F)F)C2)o1.Cl (centres undefined)	-7.389%
